The results in this text go back to PubChem BioAssay AID2018 (Sanford-Burnham Center for Chemical Genomics, 2009).

About 600 (50%) of roughly 1,200 compounds were called active. The set was probably picked from earlier hits. The list shows a part of the results. Measured potencies and affinities stand elsewhere. Unmarked numbers belong to inactive results. Rule as the data show it: active = inhibition above about 42%; inactive = the rest.

The assay deals with SUMO-conjugating enzyme UBC9 (Homo sapiens) (UniProt P63279). Kind of assay: SUMOylation inhibitor hit validation, confirmation, SUMOylation inhibitor project, biochemical, AlphaScreen (AID 2018). As to conditions: AlphaScreen in vitro SUMOylation assay; at 35 µM; stronger effect = higher value. (In general: In Alpha technology, singlet oxygen from a donor bead excites a nearby acceptor bead.)
Chain of SUMO-conjugating enzyme UBC9 (Homo sapiens) (P63279 whole entry, looked up): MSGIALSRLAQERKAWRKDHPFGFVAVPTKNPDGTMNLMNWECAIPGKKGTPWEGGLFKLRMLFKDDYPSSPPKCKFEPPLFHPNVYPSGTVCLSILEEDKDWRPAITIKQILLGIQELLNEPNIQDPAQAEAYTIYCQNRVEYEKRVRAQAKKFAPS
In general, inhibition refers to the drop in the measured response relative to a control, in per cent. As to `Cc1ccccc1S(=O)(=O)Nc1nc2ccccc2nc1N1CCc2ccccc2C1`, the inhibition was -43.2%.

Consider `O=C(N/N=C/c1ccc(N2CCOCC2)cc1)c1ccccc1NS(=O)(=O)c1cccs1`, for which the inhibition was 17.4%.

Consider `CC(C)NC(=S)Nc1cccc2cnccc12`, for which the inhibition was -0.7%.

Consider `N#Cc1ccc(-c2csc(NC(=O)/C=C/c3cccs3)n2)cc1`, for which the inhibition was 3.9%.

Turning to `Oc1ccc(C=Nc2cccc3ncccc23)c(O)c1`, the inhibition is 27.7%.

Take `COc1cc(C)c2c(c1C=O)Oc1c(c(C)c(O)c3c1C(O)OC3=O)OC2=O` (centres undefined): the inhibition is 95% (active).

Take `Cc1c(C(=O)O)c(C(=O)O)nc2ccc(N3CCOCC3)cc12`: the inhibition is -17.6%.

For the compound `Cc1cc(=O)[nH]c(SCC(=O)Nc2cccc(C(F)(F)F)c2)n1`, the inhibition is -20.9%.

Regarding `CCc1cc2c(=O)c(Oc3ccccc3F)c(C)oc2c(CN(C)C)c1O`, the inhibition was -4.3%.

With `CNCc1ccccc1Sc1ccc(O)c(O)c1`, the inhibition is -26.2%.

With `COc1cccc2c1C(=O)c1ccc3ccccc3c1C2=O`, the inhibition was 75.8% (active).

In the case of `N#Cc1c(N)n(CCNC(=O)c2ccccc2)c2nc3ccccc3nc12`, the inhibition was 29.4%.

Regarding `CC(C)(C)C1CCC2(CC1)Nc1cccc3cccc(c13)N2`, the inhibition is 52.8% (active).

With `N#CC1=C(N)Oc2n[nH]c(-c3cccs3)c2C1c1cccs1` (centres undefined), the inhibition is 33.5%.

Turning to `Cc1ccc(-n2c(-c3cc(-c4ccco4)[nH]n3)n[nH]c2=S)c(Br)c1`, the inhibition is 57% (active).

Take `O=C(O)CN1C(=O)/C(=C\c2cc([N+](=O)[O-])ccc2OCc2ccccc2Cl)SC1=S`: the inhibition was 63% (active).

Consider `O=c1c2cc(N3CCOCC3)ccc2[nH]c(=S)n1CC1CCCO1` (centres undefined), for which the inhibition was -2.6%.

For `S=C(Nc1ccc2nsnc2c1)NC1CCCCC1`, the inhibition is 95.3% (active).

For the compound `COCCNC(=O)CCC1CCN(Cc2ccc(-c3ccccc3)cc2)CC1`, the inhibition is -1.3%.

On to `CC(C)(C)C(=O)NC(Nc1cccc2cccnc12)C(Cl)(Cl)Cl` (centres undefined), for which the inhibition was 7.9%.

In the case of `O=S(=O)(Nc1ccc(O)c2ccccc12)c1cccs1`, the inhibition was 51.7% (active).

`O=C(Nc1ccccc1)Oc1ccc[nH]c1=O`: the inhibition was 10.3%.

With `COc1ccc(S(=O)(=O)Nc2ccc(O)c3ccccc23)cc1`, the inhibition was 48.3% (active).

As for `COc1ccc(-c2cc(C(F)(F)F)n3ncc(C(=O)NCc4ccco4)c3n2)cc1`, the inhibition is 32.4%.

Take `O=C(O)CCC(=O)Nc1ccccc1C(=O)Nc1ccccc1`: the inhibition is -5.9%.

Turning to `S=C(Nc1ccc2nsnc2c1)N1CCCCCC1`, the inhibition is 28.1%.

`COc1cccc(Cn2cccc(NC(=O)Nc3ccccc3C)c2=O)c1`: the inhibition is 31.1%.

As for `CN(C)C=Nc1ccc2nn(-c3ccccc3)nc2c1`, the inhibition is -10.8%.

`C=CCN(CC=C)C(=S)Nc1ccc2nsnc2c1`: the inhibition was 23.6%.
